The other results are listed elsewhere or left out. Where a call stands in place of a potency, no number is given. Records with an inconclusive call do not appear. Active and inactive are the calls of the source. Calls come from the whole dose curve; as a rule, active = well fitted cell-killing curve with a large enough effect; inconclusive = small, poorly fitted or top-dose-only effect, or effect the other way; inactive = no such curve, though single readings can be large or run the other way.
Assay: qHTS for Inhibitors of the vitamin D receptor (VDR): Hit Validation using a Cytotoxicity Assay (AID 602204); note: nearly all actives have a fitted effect of over 75% in size;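 for potency: cells co-treated with VDR agonist LG190178 at 300 nM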
Conditions: cytotoxicity counter-screen, cell viability; series mostly up to 48.3 µM
Summary of the method: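 Compounds stayed on cells (20,000/well, plated 4 hours earlier) for 18 hours. Viability then taken as ATP content by CellTiter-Glo, read as luminescence after 30 minutes. Controls: high-concentration cycloheximide (positive), DMSO (negative).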
For c1ccc2c(C[n+]3csc4ccccc43)cccc2c1, the Potency was “inactive”.
For CSc1nnc(NC(=O)c2nc(S(=O)(=O)Cc3ccc(C)cc3)ncc2Cl)s1, the Potency was 16.4 µM (active).
With O=c1cc(CO)oc(C(Nc2cccc(C(F)(F)F)c2)c2ccccn2)c1O (stereo not drawn) the Potency was “inactive”.
For O=C(/C=C/c1ccc(Cl)c([N+](=O)[O-])c1)c1cccnc1, the Potency was “inactive”.
For CCOC(=O)c1sc(=S)n2c1[nH]c(=O)c1ccc(C(=O)OC)cc12, the Potency was “inactive”.
In the case of Cc1cc(C)nc(S/C=C/C(=O)c2ccccc2)n1, the Potency is reported as 23.8 µM (active).
With C[C@@H](NC(=O)OC(C)(C)C)c1nnc(S(=O)(=O)Cc2ccccc2)o1 the Potency was “inactive”.
In the case of CC(=O)N1CC[n+]2c(-c3ccc([N+](=O)[O-])cc3)csc21, the Potency is reported as “inactive”.

Reference: PubChem BioAssay (NCATS)
Potency is the fitted concentration of half-maximal effect.
